# Laboratory results taken from PubChem BioAssay (NCATS).
# A number with no mark means an inactive call. Results filed as inconclusive are left out. Entries that show only a call come without a potency. Active and inactive are the calls of the source. The call rests on the fitted dose curve; in most records, active means well fitted curve in the direction sought with a large enough effect; inconclusive means small, poorly fitted or top-dose-only effect, or another doubt; inactive means no such curve, though single readings can be large; an effect the other way counts as inactive or inconclusive.
# What was measured:
# [1] = Quantitative High-Throughput drug screen in 47 multiple myeloma cell lines against the NCATS MIPE library collection: OPM1_PLB cell viability assay (AID 1918989); further: nearly all actives have a fitted effect of over 40% in size; further: potency means the concentration at half of the fitted maximal effect
# Summary of the method: (§1)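 Viability after 48 h drug exposure was measured as ATP-dependent luminescence. Cells, 500 per well, sat at 37 °C under 5% CO2; DMSO wells set 100%, media-only wells 0%.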
# [2] = Quantitative High-Throughput drug screen in 47 multiple myeloma cell lines against the NCATS MIPE library collection: XG6_PLB cell viability assay (AID 1919865); further: nearly all actives have a fitted effect of over 40% in size; further: potency means the concentration at half of the fitted maximal effect
# Summary of the method: as §1
# [3] = Quantitative High-Throughput drug screen in 47 multiple myeloma cell lines against the NCATS MIPE library collection: XG1_PLB cell viability assay (AID 1919866); further: nearly all actives have a fitted effect of over 35% in size; further: potency means the concentration at half of the fitted maximal effect
# Summary of the method: as §1
# [4] = Quantitative High-Throughput drug screen in 47 multiple myeloma cell lines against the NCATS MIPE library collection: PE2_PLB cell viability assay (AID 1919869); further: nearly all actives have a fitted effect of over 35% in size; further: potency means the concentration at half of the fitted maximal effect
# Summary of the method: as §1
# [5] = Quantitative High-Throughput drug screen in 47 multiple myeloma cell lines against the NCATS MIPE library collection: PCM6_Riken cell viability assay (AID 1919870); further: nearly all actives have a fitted effect of over 30% in size; further: potency means the concentration at half of the fitted maximal effect
# Summary of the method: as §1
# [6] = Quantitative High-Throughput drug screen in 47 multiple myeloma cell lines against the NCATS MIPE library collection: RPMI8226_ATCC cell viability assay (AID 1919871); further: nearly all actives have a fitted effect of over 30% in size; further: potency means the concentration at half of the fitted maximal effect
# Summary of the method: as §1
# [7] = Quantitative High-Throughput drug screen in 47 multiple myeloma cell lines against the NCATS MIPE library collection: OPM2_DSMZ cell viability assay (AID 1919872); further: nearly all actives have a fitted effect of over 30% in size; further: potency means the concentration at half of the fitted maximal effect
# Summary of the method: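 qHTS of the MIPE 4.0 collection: 500 myeloma cells/well, 48 h drug exposure at 37C in 5% CO2, then CellTiter-Glo for 5 min at room temperature before luminescence reading.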
# [8] = Quantitative High-Throughput drug screen in 47 multiple myeloma cell lines against the NCATS MIPE library collection: KMS28BM_JCRB cell viability assay (AID 1919874); further: nearly all actives have a fitted effect of over 35% in size; further: potency means the concentration at half of the fitted maximal effect
# Summary of the method: as §1
# [9] = Quantitative High-Throughput drug screen in 47 multiple myeloma cell lines against the NCATS MIPE library collection: VP6_DJ cell viability assay (AID 1919867); further: nearly all actives have a fitted effect of over 40% in size; further: potency means the concentration at half of the fitted maximal effect
# Summary of the method: as §1
# [10] = Quantitative High-Throughput drug screen in 47 multiple myeloma cell lines against the NCATS MIPE library collection: KMS11_JCRBsus cell viability assay (AID 1919873); further: nearly all actives have a fitted effect of over 50% in size; further: potency means the concentration at half of the fitted maximal effect
# Summary of the method: as §1
# [11] = Quantitative High-Throughput drug screen in 47 multiple myeloma cell lines against the NCATS MIPE library collection: SKMM1_PLB cell viability assay (AID 1919863); conditions: SKMM1 myeloma viability, CellTiter-Glo ATP, 48 h; viability: hits give low values; further: nearly all actives have a fitted effect of over 35% in size; further: potency means the concentration at half of the fitted maximal effect; on viability: series mostly up to about 46 µM
# Summary of the method: as §1
# [12] = Quantitative High-Throughput drug screen in 47 multiple myeloma cell lines against the NCATS MIPE library collection: U266_ATCC cell viability assay (AID 1919864); further: nearly all actives have a fitted effect of over 35% in size; further: potency means the concentration at half of the fitted maximal effect
# Summary of the method: as §1
# [13] = Quantitative High-Throughput drug screen in 47 multiple myeloma cell lines against the NCATS MIPE library collection: UTMC2_PLB cell viability assay (AID 1919868); further: nearly all actives have a fitted effect of over 55% in size
# Summary of the method: as §1
# [14] = biological target: Cytochrome P450 2D6 (Homo sapiens) (UniProt P10635); experiment: qHTS for inhibitors of CYP2D6 against the NCATS DSHEA and TCM libraries (AID 1919972)
# Summary of the method: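 Steps: enzyme plus luciferin substrate dispensed; test substances pinned; 15 min RT; 1x NADPH regenerating solution added, 30–45 min RT protected from light; detection reagent, 30 min RT; luminescence measured. Minus-enzyme wells as background.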
# [15] = biological target: Cytochrome P450 2C19 (Homo sapiens) (UniProt P33261); experiment: qHTS for inhibitors of CYP2C19 against the NCATS DSHEA and TCM libraries (AID 1919974);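 further: luminescence from luciferin released by CYP2C19 oxidation of a pro-luciferin substrate; potency means the concentration at half of the fitted maximal effect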
# Summary of the method: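 Light output from converted D-luciferin reports remaining CYP activity. Compounds preincubate with enzyme and substrate for 15 min; NADPH regeneration (1x final) runs the reaction for 30-45 min.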
# [16] = KB-3-1 P-gp reporter qHTS against the NCATS DSHEA and TCM libraries (AID 1919975)
# Summary of the method: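 Cell viability qHTS: 500 KB-3-1 cells/well, substances in titration, ~72 h, 37C; luminescent CellTiter-Glo read.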
# [17] = biological target: Cytochrome P450 1A2 (Homo sapiens) (UniProt P05177); experiment: qHTS for inhibitors of CYPIA2 against the NCATS DSHEA and TCM libraries (AID 1919976);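 further: light from luciferin formed by CYP1A2 from a pro-luciferin substrate; series mostly up to about 37 µM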
# Summary of the method: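 In this quantitative HTS, inhibition of recombinant human CYP1A2 was measured as loss of luciferin-derived luminescence. Turnover ran 30-45 min at RT after NADPH regeneration solution was added.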
# [18] = qHTS Counterscreen for compound interference against the NCATS DSHEA and TCM libraries (AID 1919978); conditions: firefly luciferase detection reagent interference, luminescence;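 further: compounds preincubated with 1 µM D-luciferin or buffer before detection reagent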
# Summary of the method: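 Interference check: test samples were incubated with D-luciferin (final 1 uM) or buffer only for 15 min, room temperature, in a qHTS titration up to 39.8 uM, then developed with detection reagent and read by luminescence.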
# Chain of Cytochrome P450 1A2 (Homo sapiens) (P05177 whole entry, looked up): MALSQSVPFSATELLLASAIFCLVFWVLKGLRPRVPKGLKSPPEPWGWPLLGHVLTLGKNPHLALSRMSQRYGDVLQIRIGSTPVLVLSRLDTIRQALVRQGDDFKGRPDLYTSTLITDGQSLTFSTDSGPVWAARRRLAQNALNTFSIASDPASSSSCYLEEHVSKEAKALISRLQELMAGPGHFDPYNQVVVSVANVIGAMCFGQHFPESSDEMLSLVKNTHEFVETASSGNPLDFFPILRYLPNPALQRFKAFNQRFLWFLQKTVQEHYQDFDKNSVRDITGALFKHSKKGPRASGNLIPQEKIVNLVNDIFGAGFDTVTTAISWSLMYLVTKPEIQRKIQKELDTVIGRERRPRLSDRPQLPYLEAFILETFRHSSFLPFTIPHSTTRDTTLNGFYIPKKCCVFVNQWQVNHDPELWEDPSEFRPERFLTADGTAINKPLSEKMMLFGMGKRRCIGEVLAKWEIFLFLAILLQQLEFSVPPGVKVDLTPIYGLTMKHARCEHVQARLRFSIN
# Chain of Cytochrome P450 2C19 (Homo sapiens) (P33261 whole entry, looked up): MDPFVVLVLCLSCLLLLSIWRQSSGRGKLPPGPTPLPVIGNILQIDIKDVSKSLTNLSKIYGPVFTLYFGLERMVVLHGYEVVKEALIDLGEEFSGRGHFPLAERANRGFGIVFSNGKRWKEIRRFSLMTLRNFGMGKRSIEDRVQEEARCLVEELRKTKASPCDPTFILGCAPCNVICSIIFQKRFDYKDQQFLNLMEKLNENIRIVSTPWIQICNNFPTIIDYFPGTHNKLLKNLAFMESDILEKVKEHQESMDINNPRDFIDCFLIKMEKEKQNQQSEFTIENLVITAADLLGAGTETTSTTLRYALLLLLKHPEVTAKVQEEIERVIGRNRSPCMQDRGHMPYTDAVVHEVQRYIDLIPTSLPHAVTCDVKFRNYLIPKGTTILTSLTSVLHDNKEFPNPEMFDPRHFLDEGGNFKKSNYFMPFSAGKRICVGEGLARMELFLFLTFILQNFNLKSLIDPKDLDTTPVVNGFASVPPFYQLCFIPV
# Chain of Cytochrome P450 2D6 (Homo sapiens) (P10635 whole entry, looked up): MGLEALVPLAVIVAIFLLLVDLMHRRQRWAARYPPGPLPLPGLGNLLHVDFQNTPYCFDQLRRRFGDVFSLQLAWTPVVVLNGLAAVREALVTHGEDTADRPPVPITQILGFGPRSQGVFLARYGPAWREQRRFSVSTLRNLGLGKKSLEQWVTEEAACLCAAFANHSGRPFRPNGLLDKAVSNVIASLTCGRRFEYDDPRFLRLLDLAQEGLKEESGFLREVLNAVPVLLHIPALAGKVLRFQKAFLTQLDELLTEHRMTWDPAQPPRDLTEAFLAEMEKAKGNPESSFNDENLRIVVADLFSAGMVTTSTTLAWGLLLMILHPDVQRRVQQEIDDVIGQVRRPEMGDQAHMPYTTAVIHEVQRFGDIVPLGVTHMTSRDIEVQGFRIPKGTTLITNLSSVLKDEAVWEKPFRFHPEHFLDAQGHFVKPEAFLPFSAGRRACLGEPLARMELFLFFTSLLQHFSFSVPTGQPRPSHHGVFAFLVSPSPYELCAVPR
structure (smiles),measurement,setting,value
Cc1onc(-c2ccccc2Cl)c1C(=O)N[C@@H]1C(=O)N2[C@@H]1SC(C)(C)[C@@H]2C(=O)O,Potency,[1],inactive
same,Potency,[2],inactive
same,Potency,[3],inactive
same,Potency,[4],inactive
same,Potency,[5],inactive
same,Potency,[6],inactive
same,Potency,[7],inactive
same,Potency,[8],inactive
CCCc1cc(C(N)=S)ccn1,Potency,[1],inactive
same,Potency,[2],inactive
same,Potency,[3],inactive
same,Potency,[9],inactive
same,Potency,[4],inactive
same,Potency,[5],inactive
same,Potency,[6],inactive
same,Potency,[7],inactive
same,Potency,[10],inactive
same,Potency,[8],inactive
CCOCC(O)COc1ccc(NC(=O)CC[S+](C)C)cc1 (stereo not given),Potency,[1],inactive
same,viability,[11],111%
same,Potency,[2],inactive
same,Potency,[3],inactive
same,Potency,[4],inactive
same,Potency,[6],inactive
same,Potency,[8],inactive
CC(C)OC(=O)OCOP(=O)(CO[C@H](C)Cn1cnc2c(N)ncnc21)OCOC(=O)OC(C)C,Potency,[1],inactive
same,Potency,[12],16.6 µM (active)
same,Potency,[5],16.6 µM (active)
same,Potency,[7],inactive
same,Potency,[8],14.8 µM (active)
OC(Cn1cncn1)(Cn1cncn1)c1ccc(F)cc1F,Potency,[1],inactive
same,Potency,[12],inactive
same,Potency,[2],inactive
same,Potency,[3],inactive
same,Potency,[9],inactive
same,Potency,[13],inactive
same,Potency,[4],inactive
same,Potency,[5],inactive
same,Potency,[6],5.26 µM (active)
same,Potency,[8],inactive
COc1cc2c(Nc3ccc(Br)cc3F)ncnc2cc1OCC1CCN(C)CC1,Potency,[1],6.62 µM (active)
same,Potency,[12],20.9 µM (active)
same,Potency,[2],7.43 µM (active)
same,Potency,[3],7.43 µM (active)
same,Potency,[6],23.5 µM (active)
CC1(C)[C@H](C(=O)O)N2C(=O)C[C@H]2S1(=O)=O,Potency,[1],inactive
same,viability,[11],120%
same,Potency,[9],inactive
same,Potency,[4],inactive
same,Potency,[6],inactive
same,Potency,[7],inactive
same,Potency,[8],inactive
C[C@@H]1C[C@H]2[C@@H]3CCC4=CC(=O)C=C[C@]4(C)[C@@]3(Cl)[C@@H](O)C[C@]2(C)[C@@]1(OC(=O)c1ccco1)C(=O)CCl,Potency,[1],10.5 µM (active)
same,Potency,[12],9.35 µM (active)
same,Potency,[2],1.66 µM (active)
same,Potency,[3],3.72 µM (active)
same,Potency,[4],5.9 µM (active)
same,Potency,[5],2.96 µM (active)
same,Potency,[7],23.5 µM (active)
same,Potency,[8],29.6 µM (active)
CNS(=O)(=O)Cc1ccc2[nH]cc(CCN(C)C)c2c1,Potency,[1],inactive
same,viability,[11],112%
same,Potency,[2],inactive
same,Potency,[3],inactive
same,Potency,[4],14.8 µM (active)
same,Potency,[5],inactive
same,Potency,[6],inactive
same,Potency,[7],inactive
same,Potency,[10],inactive
same,Potency,[8],inactive
NNC(=O)c1ccncc1,Potency,[1],inactive
same,Potency,[2],inactive
same,Potency,[3],inactive
same,Potency,[4],inactive
same,Potency,[5],inactive
same,Potency,[6],inactive
same,Potency,[7],inactive
same,Potency,[8],inactive
same,Potency,[14],inactive
same,Potency,[15],12.6 µM (active)
same,Potency,[16],inactive
same,outcome,[17],inactive
same,max response,[18],1.88%
Nc1ccc(S(=O)(=O)Nc2ccccn2)cc1,Potency,[1],inactive
same,Potency,[3],inactive
same,Potency,[4],inactive
same,Potency,[5],inactive
same,Potency,[7],inactive
same,Potency,[10],inactive
same,Potency,[8],inactive
NC(N)=NC(N)=NCCc1ccccc1,Potency,[1],20.9 µM (active)
same,Potency,[3],7.43 µM (active)
same,Potency,[9],10.5 µM (active)
same,Potency,[4],16.6 µM (active)
same,Potency,[6],20.9 µM (active)
same,Potency,[8],7.43 µM (active)
CC1=C(C(=O)O)N2C(=O)[C@@H](NC(=O)C(N)c3ccccc3)[C@H]2SC1 (stereo not given in full),Potency,[1],inactive
same,viability,[11],130%
same,Potency,[13],inactive
same,Potency,[4],inactive
same,Potency,[5],inactive
same,Potency,[7],inactive
same,Potency,[10],inactive
same,Potency,[8],inactive
Cc1nnc(NS(=O)(=O)c2ccc(N)cc2)s1,Potency,[1],14.8 µM (active)
same,Potency,[12],14.8 µM (active)
same,Potency,[2],1.87 µM (active)
same,Potency,[3],1.32 µM (active)
same,Potency,[9],0.187 µM (active)
same,Potency,[4],inactive
same,Potency,[5],1.18 µM (active)
same,Potency,[8],4.18 µM (active)
CC(C)C1CCC(C(=O)N[C@H](Cc2ccccc2)C(=O)O)CC1 (stereo not given in full),Potency,[1],inactive
same,Potency,[2],inactive
same,Potency,[3],inactive
same,Potency,[4],inactive
same,Potency,[5],inactive
same,Potency,[6],23.5 µM (active)
same,Potency,[10],16.6 µM (active)
same,Potency,[8],inactive
CC(=O)[C@H]1CC[C@H]2[C@@H]3CC=C4C[C@@H](O)CC[C@]4(C)[C@H]3CC[C@]12C,Potency,[1],inactive
same,viability,[11],123%
same,Potency,[2],inactive
same,Potency,[3],inactive
same,Potency,[4],inactive
same,Potency,[5],inactive
same,Potency,[10],inactive
same,Potency,[8],inactive
S=P(N1CC1)(N1CC1)N1CC1,Potency,[1],inactive
same,viability,[11],142%
same,Potency,[2],23.5 µM (active)
same,Potency,[4],inactive
same,Potency,[5],inactive
same,Potency,[6],inactive
same,Potency,[8],inactive
COc1cc2ncnc(Nc3cccc(Cl)c3)c2cc1OC,Potency,[1],20.9 µM (active)
same,Potency,[12],0.132 µM (active)
same,Potency,[7],inactive
same,Potency,[10],18.7 µM (active)
Cc1noc(NS(=O)(=O)c2ccc(N)cc2)c1C,Potency,[1],inactive
same,Potency,[2],inactive
same,Potency,[3],inactive
same,Potency,[4],inactive
same,Potency,[5],inactive
same,Potency,[6],inactive
same,Potency,[10],inactive
same,Potency,[8],inactive
Cc1oc(=O)oc1CN1CCN(c2cc3c(cc2F)c(=O)c(C(=O)O)c2n3C(C)S2)CC1 (stereo not given),Potency,[1],inactive
same,Potency,[12],inactive
same,Potency,[4],13.2 µM (active)
same,Potency,[5],inactive
same,Potency,[6],inactive
same,Potency,[10],inactive
same,Potency,[8],inactive
OCc1ccc(-c2nn(Cc3ccccc3)c3ccccc23)o1,Potency,[1],18.7 µM (active)
same,Potency,[11],5.9 µM (active)
same,Potency,[3],inactive
same,Potency,[4],inactive
same,Potency,[5],inactive
same,Potency,[6],4.18 µM (active)
same,Potency,[7],inactive
same,Potency,[8],inactive
CN1CCN(c2c(F)cc3c(=O)c(C(=O)O)cn4c3c2OCN4C)CC1,Potency,[1],inactive
same,Potency,[12],inactive
same,Potency,[3],inactive
same,Potency,[4],inactive
same,Potency,[5],inactive
same,Potency,[6],inactive
same,Potency,[10],inactive
same,Potency,[8],inactive
